From PubChem BioAssay come the findings set out here.

In assay [1] the target is Inward rectifier potassium channel 2 (Mus musculus) (UniProt P35561). Nature of the assay: mouse Kir2.1 channel blockers, retest, confirmation, cell-based, FluxOR thallium flux, duplicate (AID 2032;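 active = Primary-screen hit whose thallium flux fell at least 3 control SD below untreated wells in both duplicates, with normal baseline fluorescence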). The conditions noted are these: Kir2.1-expressing cells, FluxOR thallium flux fluorescence, at 10 µM; hits give low values.
A short description of assay [2]: nonspecific thallium flux effects in parental HEK293 cells, confirmation, counter-screen for Kir2.1 inhibitor project, cell-based, FluxOR thallium flux, duplicate, single concentration (AID 2105;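 active = dye signal at least 3 control SD above or below untreated wells in both duplicates, raw fluorescence within 3, either direction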). To be noted: FluxOR thallium flux fluorescence, at 10 µM; 0% = unstimulated blank wells. On the technique in general: A counterscreen serves to expose hits that act by an unwanted route or on another target.

Assay [3] is described as follows: nonspecific thallium flux increase in parental CHO-K1, confirmation, counter-screen for KCNQ2 potentiator project, cell-based, FluxOR thallium flux, duplicate (AID 2282;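 active = signal rise of at least 3 SD above the untreated control mean, in both duplicate wells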;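 also: counter screen of KCNQ2 potentiator hits so any rise reflects channel-independent effects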). The conditions noted are these: parental CHO-K1 cells, FluxOR thallium flux fluorescence; at 10 µM; hits give high values; zero = vehicle mean+3SD, 100% = vehicle-minus-blank window.
Assay [4] addresses Potassium voltage-gated channel subfamily KQT member 1 (Homo sapiens) (UniProt P51787). The assay is described as follows: human KCNQ1 channel potentiation off-target, confirmation, selectivity assay for KCNQ2 potentiator project, cell-based, CHO, FluxOR thallium flux (AID 2283;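 active = fluorescence ratio rise of at least 3 SD of vehicle wells above their mean, in both replicate wells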;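 also: 0% = vehicle mean plus 3 SD and 100% = vehicle minus unstimulated blank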). To be noted: CHO KCNQ1 stable, FluxOR thallium flux fluorescence; at 10 µM; hits give high values; beyond 3SD, as % of vehicle-control signal.

Assay [5] has as its target Potassium voltage-gated channel subfamily KQT member 2 (Rattus norvegicus) (UniProt O88943). The assay is described as follows: rat KCNQ2 channel potentiators, confirmation, cell-based, CHO, FluxOR thallium flux, duplicate (AID 2287;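 active = fluorescence ratio rising 3 SD or more over the vehicle control mean in both replicates, plus primary screen hit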;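 also: peak minus minimum thallium fluorescence divided by baseline after K/Tl stimulus; 0% = vehicle mean plus 3 SD and 100% = vehicle minus unstimulated blank difference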). To be noted: CHO-KCNQ2 cells, FluxOR thallium flux fluorescence; at 10 µM; hits give high values.
The target of assay [6] is Inward rectifier potassium channel 2 (Mus musculus) (UniProt P35561). The assay is described as follows: PubChem AID 2345.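 Also: 0% = vehicle mean plus 3 SD and 100% = vehicle minus no-stimulus blank window.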 To be noted: HEK293 Kir2.1, FluxOR thallium flux fluorescence; at 10 µM; hits give high values.
The target in assay [7] is Potassium voltage-gated channel subfamily KQT member 2 (Rattus norvegicus) (UniProt O88943). The assay is described as follows: potentiators of retigabine-insensitive KCNQ2 W236L, mechanism study for KCNQ2 potentiator project, cell-based, rat KCNQ2 W236L, CHO, automated patch clamp (AID 2558;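 active = current increase at least 3 SD of the untreated controls above them in both duplicate recordings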). The conditions noted are these: at 25 µM; outcome: automated patch clamp current. In general terms: In patch-clamp work, channel activity is measured electrically.

Assay [8] has as its system TRPC4 beta (transient receptor potential cation channel C4), mouse. Nature of the assay: activators of mouse TRPC4 channel, confirmation, cell-based, Fluo4 calcium, HEK293 TRPC4beta/mu-opioid, duplicates, 10 µM (AID 2426;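 active = fluorescence ratio normalized to control raised more than 50% in primary screen plus both repeat runs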;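 as to activation: percent rise of integrated ratio over buffer wells lacking compound which define 0%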). To be noted: Fluo4 calcium fluorescence, at 10 µM; hits give high values.
The test system of assay [9] is transient receptor potential cation channel C4 beta (TRPC4), mouse. Nature of the assay: activators of mouse TRPC4 channel, confirmation, cell-based, second round, Fluo4, HEK293 TRPC4beta/mu-opioid, 1 µM (AID 2461;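 active = primary screen active and over 50% activation in each of two duplicate runs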). The conditions noted are these: Fluo4 calcium fluorescence, at 1 µM; hits give high values.
Assay [10] deals with TRPC4 (transient receptor potential cation channel C4 beta), mouse. Nature of the assay: positive allosteric modulators of mouse TRPC4, confirmation, cell-based, second round, Fluo-4, HEK293 TRPC4beta/mu-opioid, 1 µM (AID 2554;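 active = primary screen hit whose fluorescence ratio, in both repeats, exceeds the weak agonist control mean by 3 SD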). The conditions noted are these: DAMGO EC20, Fluo-4 calcium flux, at 1 µM; hits give high values. On the technique in general: Calcium assays in cells follow changes in intracellular calcium, usually with a dye or a luminescent sensor.

The subject of assay [11] is TRPC4 beta (transient receptor potential cation channel C4), mouse. The assay is described as follows: positive allosteric modulators of mouse TRPC4, confirmation, cell-based, Fluo-4, HEK293 TRPC4beta/mu-opioid (AID 2555;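 active = primary screen hit whose calcium fluorescence ratio, in both repeats, exceeds the weak agonist control mean by 3 SD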). The conditions noted are these: DAMGO EC20, Fluo-4 calcium flux, at 10 µM; hits give high values.
Assay [12] concerns the target Short transient receptor potential channel 4 (Mus musculus) (UniProt Q9QUQ5). Nature of the assay: inhibitors of mouse TRPC4 channel, confirmation, cell-based, Fluo4, HEK293 TRPC4beta/mu-opioid (AID 2636;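 active = calcium signal cut by more than 3 SD below the full-agonist control yet still positive, in both repeats and the earlier primary screen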). The conditions noted are these: DAMGO, Fluo4 calcium flux, at 10 µM; hits give high values.
Assay [13] shares this target. The assay is described as follows: inhibitors of mouse TRPC4 channel, confirmation, cell-based, second round, Fluo4, HEK293 TRPC4beta/mu-opioid, 1 µM (AID 2637;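 active = calcium signal ratio cut to more than 3 SD under the fully stimulated control mean yet still positive, in both repeats and the primary screen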). To be noted: Fluo4 calcium flux, DAMGO, at 1 µM; hits give high values.
Assay [14] shares this target. Nature of the assay: mouse TRPC4 channel activators, dose response, cell-based, HEK293 TRPC4/mu-opioid, Fluo-4 calcium (AID 434937;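 active = primary screen activator hit with a dose response curve and TRPC4 channel activation at any tested dose; inactive = no activation, no dose response, or not a primary hit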).
For assay [15] the target is unchanged. Nature of the assay: TRPC4 positive allosteric modulators, dose response, cell-based, HEK293 TRPC4/mu-opioid, Fluo-4 calcium, EC20 DAMGO (AID 434941;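 active = earlier screen potentiator hit that boosts the TRPC4 ion channel at some dose, with a dose response; inactive = no potentiation, no dose response, or not a prior hit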;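 also: calcium entry triggered by an EC20 dose of DAMGO at the co-expressed mu-opioid receptor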).
Assay [16] has the same target. The assay is described as follows: mouse TRPC4 channel inhibitors, dose response, cell-based, HEK293 TRPC4/mu-opioid, Fluo-4 calcium (AID 434942).
Assay [17] has as its target Short transient receptor potential channel 6 (Mus musculus) (UniProt Q61143). The assay is described as follows: inhibition of mouse TRPC6 channel, confirmation, selectivity assay for TRPC4 inhibitor project, cell-based, HEK293, membrane potential dye, duplicate (AID 434948;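 active = active in primary screen and both duplicates, each dropping signal beyond three positive-control SD with fluorescence still positive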). To be noted: HEK293 TRPC6, membrane potential dye fluorescence, at 10 µM, stimulated with maximal-effect acetylcholine; hits give high values.

Assay [18] shares this target. The assay is described as follows: activation of mouse TRPC6 channel, confirmation, selectivity assay for TRPC4 activator project, cell-based, HEK293, membrane potential dye, duplicate (AID 434950;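 active = membrane potential signal rise above negative control mean plus 3 SD in both duplicates, also active in the earlier TRPC4 screen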). To be noted: HEK293 TRPC6, membrane potential fluorescence, at 10 µM; hits give high values.
The target is the same in assay [19]. The assay is described as follows: TRPC6 potentiation by TRPC4 potentiator hits, confirmation, selectivity assay for TRPC4 potentiator project, HEK293 cells, membrane potential dye, duplicate (AID 434952;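 active = compound raising the membrane signal above positive-control mean plus 3 SD in both repeats, and a primary screen hit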). The conditions noted are these: HEK293 TRPC6, membrane potential dye fluorescence, at 10 µM, maximal acetylcholine added after compound; hits give high values.

The target of assay [20] is Short transient receptor potential channel 4 (Mus musculus) (UniProt Q9QUQ5). Nature of the assay: calcium flux activators in TRPC4/5HT1a cells, counter-screen for TRPC4 activator project, cell-based, second counter screen, HEK293 TRPC4/5HT1a, Fluo-4 (AID 434977;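 active = calcium signal rise above buffer-control mean plus 5 SD in both duplicates, and also a hit in the primary screen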;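 as to activation: plate controls were assay buffer for no effect and maximal serotonin response for full effect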). To be noted: Fluo-4 calcium flux, at 10 µM; hits give high values.
Assay [21] is described as follows: calcium flux inhibitors in TRPC4/5HT1a cells, confirmation, counter-screen for TRPC4 inhibitor project, cell-based, second counter screen, HEK293 TRPC4/5HT1a, Fluo-4 (AID 434978;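 active = primary screen active whose calcium signal fell more than 3 SD beyond the full-serotonin control mean in both duplicate plates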;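 also: serotonin given first at submaximal then at maximal dose after compound preincubation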). The conditions noted are these: Fluo-4 calcium flux, at 10 µM, serotonin added to trigger calcium flux; hits give high values.
In assay [22] the test system is TRPC4 (mouse), co-expressed with 5HT1a in HEK293. Nature of the assay: calcium flux potentiators in TRPC4/5HT1a cells, confirmation, counter-screen for TRPC4 potentiator project, cell-based, second counter screen, HEK293 TRPC4/5HT1a, Fluo-4 (AID 434979;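 active = signal rise over 3 SD above mean of control wells given weak agonist, in both repeats and first screen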). The conditions noted are these: Fluo-4 calcium flux, at 10 µM, serotonin added at its EC20 dose; hits give high values.

Assay [23] is described as follows: calcium flux activation in mu-opioid HEK293 cells, confirmation, counter-screen for TRPC4 activator project, cell-based, HEK293 mu-opioid receptor line (AID 449723;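 active = hit in primary screen, with calcium signal over 5 SD above buffer well mean in both duplicates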;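 also: counter screen cells carry the mu-opioid receptor alone and lack TRPC4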). The conditions noted are these: Fluo-4 calcium fluorescence, at 10 µM; hits give high values.
Assay [24] is described as follows: calcium flux enhancement in mu-opioid HEK293 cells, confirmation, counter-screen for TRPC4 allosteric potentiator project, cell-based, HEK293 mu-opioid receptor line (AID 449724;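 active = calcium signal rise more than 3 SD above the low-dose agonist control mean, in both duplicate plates and the primary screen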;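 also: HEK293 cells carrying mu-opioid receptor only with no TRPC4 channel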). To be noted: Fluo-4 calcium flux, at 10 µM, compound added before EC20 DAMGO stimulus; hits give high values.
Assay [25] has as its target Potassium voltage-gated channel subfamily E member 1 (Homo sapiens) + Potassium voltage-gated channel subfamily KQT member 1 (Homo sapiens) (UniProt P15382+P51787). The assay is described as follows: KCNQ1/KCNE1 complex potentiators, confirmation, selectivity assay for KCNQ1 potentiator project, thallium flux, CHO-K1 KCNQ1/E1 cells (AID 493186;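 active = mean duplicate activation above the buffer control mean plus 5 SD of those controls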). The conditions noted are these: FluxOR thallium flux, at 10 µM.

Assay [26] has as its target Potassium voltage-gated channel subfamily KQT member 1 (Homo sapiens) (UniProt P51787). The assay is described as follows: KCNQ1 channel inhibitors, confirmation, orthogonal assay, cell-based, automated electrophysiology (AID 624120;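 active = KCNQ1 current drop exceeding 3 SD of negative control wells, seen in both duplicate runs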). The conditions noted are these: KCNQ1-CHO cells, automated patch clamp current; at 10 µM.

SMILES strings stand for the structures. Values without a mark were called inactive. For some of these results: Results with a measured potency or affinity are listed apart. The list shows a part of the results. Calls of active or inactive are those of the source.

Short transient receptor potential channel 4 (Mus musculus), sequence (Q9QUQ5 whole entry, looked up): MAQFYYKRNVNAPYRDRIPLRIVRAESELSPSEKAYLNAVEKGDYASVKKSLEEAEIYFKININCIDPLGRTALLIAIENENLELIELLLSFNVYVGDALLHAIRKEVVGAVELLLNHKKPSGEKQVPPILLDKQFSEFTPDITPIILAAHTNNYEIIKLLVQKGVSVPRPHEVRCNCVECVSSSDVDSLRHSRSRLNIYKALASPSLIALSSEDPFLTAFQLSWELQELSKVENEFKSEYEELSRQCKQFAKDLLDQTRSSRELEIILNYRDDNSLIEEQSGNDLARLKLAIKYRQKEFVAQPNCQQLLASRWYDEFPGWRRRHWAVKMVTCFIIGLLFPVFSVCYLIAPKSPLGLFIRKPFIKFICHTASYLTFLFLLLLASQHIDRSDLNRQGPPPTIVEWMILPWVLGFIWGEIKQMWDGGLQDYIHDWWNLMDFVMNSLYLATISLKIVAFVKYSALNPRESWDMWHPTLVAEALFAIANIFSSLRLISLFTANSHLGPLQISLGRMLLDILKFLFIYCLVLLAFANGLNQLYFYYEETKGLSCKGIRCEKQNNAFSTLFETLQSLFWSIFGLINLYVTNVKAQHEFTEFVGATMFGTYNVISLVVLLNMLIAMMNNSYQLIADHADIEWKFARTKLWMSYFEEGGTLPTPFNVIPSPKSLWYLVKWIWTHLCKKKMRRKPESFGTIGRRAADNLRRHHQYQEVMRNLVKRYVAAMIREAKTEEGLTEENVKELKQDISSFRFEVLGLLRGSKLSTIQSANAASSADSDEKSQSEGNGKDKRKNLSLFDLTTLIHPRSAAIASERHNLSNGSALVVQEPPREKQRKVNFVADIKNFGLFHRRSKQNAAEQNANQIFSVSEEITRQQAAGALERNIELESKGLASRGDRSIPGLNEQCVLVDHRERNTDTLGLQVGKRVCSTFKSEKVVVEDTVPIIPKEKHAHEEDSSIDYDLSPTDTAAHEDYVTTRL
Inward rectifier potassium channel 2 (Mus musculus), sequence (P35561 whole entry, looked up): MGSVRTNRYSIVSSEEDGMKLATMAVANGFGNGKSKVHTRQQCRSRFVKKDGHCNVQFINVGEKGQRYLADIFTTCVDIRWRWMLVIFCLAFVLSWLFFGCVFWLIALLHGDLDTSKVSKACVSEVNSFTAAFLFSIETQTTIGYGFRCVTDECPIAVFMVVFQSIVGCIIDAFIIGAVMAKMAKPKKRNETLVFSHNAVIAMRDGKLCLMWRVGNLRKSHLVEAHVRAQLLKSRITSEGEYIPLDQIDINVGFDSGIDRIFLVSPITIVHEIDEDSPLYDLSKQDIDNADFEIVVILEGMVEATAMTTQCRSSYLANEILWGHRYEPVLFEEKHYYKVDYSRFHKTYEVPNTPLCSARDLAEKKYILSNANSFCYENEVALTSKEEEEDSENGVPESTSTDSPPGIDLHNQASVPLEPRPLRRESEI
Potassium voltage-gated channel subfamily KQT member 1 (Homo sapiens), sequence (P51787 whole entry, looked up): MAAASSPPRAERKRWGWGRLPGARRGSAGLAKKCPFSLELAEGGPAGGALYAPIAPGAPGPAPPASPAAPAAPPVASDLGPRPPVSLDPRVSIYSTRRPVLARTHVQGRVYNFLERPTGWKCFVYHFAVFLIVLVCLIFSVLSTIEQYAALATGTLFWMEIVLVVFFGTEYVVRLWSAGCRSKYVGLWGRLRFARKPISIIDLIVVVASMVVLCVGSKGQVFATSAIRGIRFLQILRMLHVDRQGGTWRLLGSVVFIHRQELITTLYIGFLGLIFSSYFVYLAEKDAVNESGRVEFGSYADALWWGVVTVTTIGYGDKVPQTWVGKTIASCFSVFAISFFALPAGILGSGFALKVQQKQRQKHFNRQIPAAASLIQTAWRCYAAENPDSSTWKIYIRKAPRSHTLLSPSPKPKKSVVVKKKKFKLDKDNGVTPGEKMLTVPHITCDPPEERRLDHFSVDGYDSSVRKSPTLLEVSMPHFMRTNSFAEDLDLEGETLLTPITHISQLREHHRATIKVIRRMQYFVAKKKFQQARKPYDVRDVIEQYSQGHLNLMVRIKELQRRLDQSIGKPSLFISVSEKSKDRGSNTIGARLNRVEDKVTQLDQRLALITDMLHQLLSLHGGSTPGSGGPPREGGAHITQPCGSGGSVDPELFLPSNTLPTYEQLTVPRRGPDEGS
Short transient receptor potential channel 6 (Mus musculus), sequence (Q61143 whole entry, looked up): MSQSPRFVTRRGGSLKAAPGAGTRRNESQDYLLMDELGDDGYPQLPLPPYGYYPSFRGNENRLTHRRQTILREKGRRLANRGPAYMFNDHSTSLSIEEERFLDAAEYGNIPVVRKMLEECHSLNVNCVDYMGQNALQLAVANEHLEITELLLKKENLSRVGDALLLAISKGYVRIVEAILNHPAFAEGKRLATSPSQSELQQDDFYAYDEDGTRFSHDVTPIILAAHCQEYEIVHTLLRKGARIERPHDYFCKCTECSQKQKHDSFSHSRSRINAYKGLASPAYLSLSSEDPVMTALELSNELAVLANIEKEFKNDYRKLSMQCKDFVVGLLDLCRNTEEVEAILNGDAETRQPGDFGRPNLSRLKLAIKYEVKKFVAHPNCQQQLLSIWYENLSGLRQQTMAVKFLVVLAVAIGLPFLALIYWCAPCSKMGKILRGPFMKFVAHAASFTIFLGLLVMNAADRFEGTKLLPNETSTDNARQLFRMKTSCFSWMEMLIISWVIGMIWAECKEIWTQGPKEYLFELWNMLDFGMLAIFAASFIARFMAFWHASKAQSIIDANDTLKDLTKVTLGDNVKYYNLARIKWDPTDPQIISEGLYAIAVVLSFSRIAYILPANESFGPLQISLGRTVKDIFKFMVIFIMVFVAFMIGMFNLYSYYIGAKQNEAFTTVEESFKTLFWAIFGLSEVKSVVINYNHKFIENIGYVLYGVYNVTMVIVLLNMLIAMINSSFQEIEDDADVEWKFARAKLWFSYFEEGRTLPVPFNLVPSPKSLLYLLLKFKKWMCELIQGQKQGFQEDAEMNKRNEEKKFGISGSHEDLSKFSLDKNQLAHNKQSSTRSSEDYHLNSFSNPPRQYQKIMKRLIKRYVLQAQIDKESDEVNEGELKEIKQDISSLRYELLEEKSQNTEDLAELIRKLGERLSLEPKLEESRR
Potassium voltage-gated channel subfamily E member 1 (Homo sapiens) + Potassium voltage-gated channel subfamily KQT member 1 (Homo sapiens), sequence (P51787 whole entry, looked up): as the sequence (P51787 whole entry, looked up) above

For `COc1ccc(F)c(-c2nc(CN3CCC(c4ccccc4)CC3)c(C)o2)c1`, the Tl flux remaining, % of negative control (hits give low values) in assay [1] was 45.5% (active). Moreover, the outcome in assay [2] was inactive.
Consider `Cc1cccc(NC(=O)c2nc(S(=O)(=O)Cc3ccccc3)ncc2Cl)c1`, for which the result in assay [1], in assay [2] and in assay [7] was inactive. Also, the activity increase over 3SD of controls in assay [3] is -15.5%. For the same compound, the activation over 3SD threshold in assay [4] was -22.3%. Besides, the potentiation, less the hit threshold in assay [5] is 4% (active). Further, the activity over 3SD threshold in assay [6] is -36%.
Regarding `CCc1ccc(-c2nn(-c3ccccc3)cc2CSC(=N)N)cc1`, the activation in [8] is 125% (active); in [20] it was 43.7% (active); in [23], 24.4% (active). Moreover, the outcome in [9], in assay [10], in [11], in assay [12], in assay [13] and in assay [14] was inactive. The result in assay [15], in assay [16], in [17], in assay [18], in [19] and in assay [21] was inactive. For the same compound, the outcome in assay [22] and in assay [24] was inactive.
For `Cc1[nH][nH]c(=O)c1C(c1ccc(-c2ccc(Cl)cc2)o1)c1c(C)[nH][nH]c1=O`, the result in assay [25] was inactive.
Take `FC(F)(F)c1cccc(NC(=S)Nc2cccc(Cl)c2)c1`: the call in [26] was inactive.
The same measure, in the same setting: next, `S=C(NCc1ccc(Cl)cc1)NC12CC3CC(CC(C3)C1)C2`: “active”.
Turning to `CCN(CCO)Cc1csc2ccc(Br)cc12`, the outcome in assay [8], in assay [9], in assay [11], in assay [12], in assay [13] and in assay [14] was inactive. Also, the outcome in assay [15], in assay [16], in [17], in assay [18], in [19] and in assay [20] was inactive. Also, the result in assay [21], in [22], in assay [23] and in assay [24] was inactive. For the same compound, the potentiation in assay [10] was 12% (active).
On to `C=CCn1c(=N)n(CC(O)COc2ccccc2OC)c2ccccc21` (configuration not stated), for which the result in [8], in assay [9], in assay [10], in assay [11], in assay [12] and in assay [13] was inactive. The result in assay [14], in [15], in assay [16], in [17], in assay [18] and in assay [19] was inactive. For the same compound, the outcome in [20], in assay [21], in assay [22], in assay [23] and in assay [24] was inactive.
Take `O=C(Nc1nc2c(s1)CN(Cc1ccccc1)CC2)c1c(F)cccc1F`: the outcome in assay [8], in assay [9], in [10], in assay [12], in [13] and in [14] was inactive. Also, the result in assay [15], in [16], in assay [17], in [18], in assay [19] and in assay [20] was inactive. For the same compound, the outcome in assay [21], in [23] and in assay [24] was inactive. The potentiation in assay [11] was 10% (active); in assay [22] it was 14% (active).
With `O=S(=O)(c1ccc(Cl)cc1Br)N1CCCCC1`, the outcome in assay [8], in assay [9], in assay [10], in assay [11], in assay [12] and in assay [13] was inactive. In addition, the outcome in assay [14], in assay [15], in assay [16], in [17], in assay [18] and in [19] was inactive. In addition, the outcome in [20], in assay [21], in [22], in assay [23] and in assay [24] was inactive.
